According to ChEMBL document CHEMBL3988442, “University of Dundee, Small-Polar-MMV Screening Library” (2021):

biological target: T1, Aspartate--tRNA(Asp/Asn) ligase (Mycobacterium tuberculosis (strain ATCC 25618 / H37Rv)) (UniProt P9WFW3); experiment: Assay for Asp RNA synthetase-1 from Mycobacterium tuberculosis; assay type: functional; parameters: scale not given: in the data most compounds retested in dose-response had high values; conditions: 30 µM
T1 sequence (whole entry): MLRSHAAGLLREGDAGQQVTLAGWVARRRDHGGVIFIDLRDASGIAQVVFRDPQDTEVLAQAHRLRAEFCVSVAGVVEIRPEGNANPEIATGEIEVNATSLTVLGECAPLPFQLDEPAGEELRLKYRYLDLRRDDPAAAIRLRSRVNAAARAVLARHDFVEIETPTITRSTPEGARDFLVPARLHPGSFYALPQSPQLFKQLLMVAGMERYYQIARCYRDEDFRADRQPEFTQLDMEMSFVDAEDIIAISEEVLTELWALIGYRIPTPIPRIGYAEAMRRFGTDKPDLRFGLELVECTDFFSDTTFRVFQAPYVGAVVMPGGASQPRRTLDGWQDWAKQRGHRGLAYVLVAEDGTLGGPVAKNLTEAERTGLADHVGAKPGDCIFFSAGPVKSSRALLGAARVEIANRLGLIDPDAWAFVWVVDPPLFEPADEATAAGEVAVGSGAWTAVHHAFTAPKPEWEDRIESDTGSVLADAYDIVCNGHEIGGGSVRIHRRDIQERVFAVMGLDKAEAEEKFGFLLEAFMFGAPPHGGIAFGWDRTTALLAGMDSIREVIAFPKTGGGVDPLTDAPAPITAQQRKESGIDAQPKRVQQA

Row | Compound | Percent Effect
1 | CCc1nc(CNC(=O)Nc2ccc(C(=O)NC)cc2C)cs1 | -0.0804%
2 | COc1ccc(CNC(C)c2cccc(Cl)c2)c(OC)c1OC (stereo not given) | -3.05%
3 | N#Cc1cccc(CS(=O)(=O)NCC(O)Cc2ccccc2)c1 (stereo not given) | -0.908%
4 | CN1CCCC(CNC(=O)N2CCN(Cc3ccon3)CC2)C1 (stereo not given) | -6.42%
5 | CC(C)SCC(=O)N1CCc2c(nc(N(C)C)nc2N(C)C)C1 | -3.12%
6 | Cc1ccc(C#N)c(N2CCC(c3nccn3Cc3cscn3)CC2)n1 | 2.26%
7 | C[S+]([O-])CCCNC(=O)c1cc(Br)c2c(c1)OCCO2 (stereo not given) | -1.74%
8 | COc1ncccc1NC(=O)N1CCC(CNC(C)=O)CC1 | -1.39%
9 | Cc1cc(C)n(CC2CCCCN2CC(=O)Nc2cccnc2)n1 (stereo not given) | -0.655%
10 | O=C1N(Cc2ccc(F)c(F)c2)CCCC12CCN(C1CCSCC1)C2 (stereo not given) | -5.55%
11 | CCS(=O)(=O)N1CCC(c2nnc(CN3CCCC3)n2C2CC2)CC1 | -0.379%
12 | CCC(=O)N1CCc2[nH]cnc2C12CCN(C(=O)c1snnc1C)CC2 | 1.62%
13 | COC(=O)c1cccc(C(=O)N2CCCCC2CCn2ccnc2C)c1 (stereo not given) | 0.586%
14 | Cc1ccsc1CNC(=O)NC1CCCc2c1cnn2CCO (stereo not given) | -1.99%
15 | O=C(O)[C@]12CCCN(Cc3ccncc3)[C@@H]1CCN(c1cnccn1)C2 | 0.862%
16 | O=C(NCC(F)(F)F)NC1CCCc2c1cnn2CCO (stereo not given) | -1.62%
17 | CCN(C)c1ccc(C(=O)N(CCOC)Cc2ccccn2)cc1 | 2.13%
18 | CCN(CC(=O)NC)C(=O)Cc1nc(-c2ccco2)oc1C | -4.7%
19 | CC(C)N1CCC(NCc2cccnc2N(C)Cc2ccccc2)CC1 | -1.94%
20 | O=C(NCCc1csc(N2CCCC2)n1)N(C1CCCC1)C1CC1 | 4.33%

Row | Compound | Percent Effect
21 | CN(Cc1csc(-c2cccs2)n1)C(=O)CCn1ccccc1=O | -1.85%
22 | COc1cccc(S(=O)(=O)CCN2CCCCC2)c1 | 3.32%
23 | Cc1nn(-c2ccccc2)c2c1C(c1ccc(C(=O)O)cc1)CC(=O)N2 (stereo not given) | 1.57%
24 | CSc1cccc(CN(C)C(=O)C2CC(=O)N(CCN(C)C)C2)c1 (stereo not given) | -2.59%
25 | Cc1cccc(NC(=O)[C@@H]2CCCN2CC(=O)N2CCCCCC2)n1 | -2.13%
26 | CN(CCO)Cc1nnc(C2CCN(C(=O)C(C)(C)C)CC2)n1C | 3.14%
27 | Cc1cc(F)ccc1OC1(C(=O)O)CCN(Cc2cccnc2N)CC1 | -3.76%
28 | CSC(C)(C)CNC(=O)NCCC1CCN(C)CC1 | -1.57%
29 | COc1cccc(S(=O)(=O)CCN2CCCN(C(C)=O)CC2)c1 | -1.55%
30 | COCCc1noc(CN(C)C2CCCN(c3ccc(C)nn3)C2)n1 (stereo not given) | 0.172%
31 | COC(=O)CCN1CCCC1c1cccc2c1OCCO2 (stereo not given) | -1.34%
32 | CC(O)CN1CCN(C(=O)c2cnn(-c3ccccc3F)c2)CC1 (stereo not given) | -2.52%
33 | O=C(c1ccsc1)N1C[C@@H](CN2CCCC2)[C@@H](CO)C1 | -2.54%
34 | O=C(NCCCn1ccnc1)N1CCCC1c1ccncc1 (stereo not given) | -2.68%
35 | CC(C)Nc1ncc(CN2C[C@@H](CN3CCC(O)CC3)[C@@H](CO)C2)cn1 | -1.99%
36 | O=C(CCNS(=O)(=O)c1ccccc1)NCc1ccoc1 | -2.82%
37 | Cc1oc(C(=O)O)cc1S(=O)(=O)Nc1c(F)cccc1-n1cccn1 | -2.17%
38 | COc1c(C)cnc(CSc2nnc(C)s2)c1C | -1.18%
39 | Cc1cnn(CCNCc2csc(C)n2)c1 | 0.747%
40 | CN1CCN(C(CNC(=O)CCn2cccn2)c2cccs2)CC1 (stereo not given) | -1.05%
